Experimental data reported in PubChem BioAssay (NCI).
Values joined by “and” are separate entries in the source; they are usually repeats but may differ in a detail not shown here. Equal values may be shown once. This is part of a sample that, as a whole, favours compounds with a hit. Of some 79,000 tested, about 15% had one in any assay. Rule as the data show it: active = growth inhibition above about 70%; inactive = the rest.

What was measured:
[1] = NCI Yeast Anticancer Drug Screen. Data for the rad50 strain (AID 155);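 also: 0% = growth of vehicle-only cultures of the same strain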; details: S. cerevisiae rad50 strain growth inhibition, stronger effect = higher value; at 50.0 µM unless noted
How it was run: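 Relative growth inhibition (compound vs vehicle) was measured in yeast with a defined repair-gene alteration.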

[2] = NCI Yeast Anticancer Drug Screen. Data for the mec2-1 strain (AID 157); details: S. cerevisiae mec2-1 strain, stronger effect = higher value; at 50.0 µM unless noted
How it was run: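 Strain: mec2-1 (DNA repair/cell cycle alteration). Compound exposure, then growth measured; inhibition expressed relative to vehicle.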

[3] = NCI Yeast Anticancer Drug Screen. Data for the sgs1 mgt1 strain (AID 161);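 also: 0% = growth of cultures given vehicle only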; details: S. cerevisiae sgs1 mgt1 strain, stronger effect = higher value; at 50.0 µM unless noted
How it was run: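 Mutant yeast exposed to compound; growth scored against vehicle-only wells.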

[4] = NCI Yeast Anticancer Drug Screen. Data for the cln2 rad14 strain (AID 165);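 also: 0% = growth equal to vehicle treated cultures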; details: S. cerevisiae cln2 rad14 strain, stronger effect = higher value; at 50.0 µM unless noted
How it was run: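 Compounds are applied to the cln2 rad14 yeast strain, and growth is then compared with that of vehicle-treated cultures to give inhibition.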

[5] = NCI Yeast Anticancer Drug Screen. Data for the bub3 strain (AID 167); details: S. cerevisiae bub3 mutant strain, stronger effect = higher value; at 50.0 µM unless noted
How it was run: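 Screening used yeast with an engineered genetic alteration affecting cell cycle control. Compound-exposed cultures were compared with vehicle cultures, and reduced growth was taken as inhibition.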

[6] = NCI Yeast Anticancer Drug Screen. Data for the mlh1 rad18 strain (AID 175); details: S. cerevisiae mlh1 rad18 strain growth inhibition, stronger effect = higher value; at 50.0 µM unless noted
How it was run: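 Read-out is yeast growth inhibition, calculated against vehicle-only controls. The compound was applied to a strain engineered with DNA damage repair alterations.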

Measured: growth inhibition

Cc1cc(=O)n2nc(CSc3nnc(N)s3)sc2n1
inactive: [1] -0.7% | [2] 0.5% | [3] 7.35% | [4] 5.55% | [5] 10.5% | [6] 4.2%

CC(C)(C)c1cc(-n2nc3ccccc3[n+]2[O-])c(O)c(C(C)(C)C)c1
inactive: [1] 4.35% | [2] 12.8% | [3] 20.1% | [4] 18.6% | [5] -0.6% | [6] 33.6%

Cc1nc(-c2ccc(N=Cc3ccc(N4CCC5(CCCCC5)CC4)cc3)cc2)cs1
inactive: [1] 25% | [2] -2.05% | [3] 15.7% | [4] 18.6% | [5] 6.1% | [6] -3%

CCC1(C=O)C(=O)NC(=O)N1C (stereo not drawn)
inactive: [1] 3.4% | [2] 1.05% | [3] 2% | [4] 6.25% | [5] 1.7% | [6] 6.45%

CC1CC(OCCO)CC(C)(C)C1 (stereo not drawn)
inactive: [1] 13% | [2] 0.5% | [3] 6.95% | [4] -8.8% | [5] 14.9% | [6] 7.2%

COc1ccc(N2CC[N+](c3ccc(N(C)C)cc3)=C2C2=[N+](c3ccc(N(C)C)cc3)CCN2c2ccc(OC)cc2)cc1
inactive: [1] 0.3% | [2] -6.8% | [3] -17.4% | [4] -7.6% | [5] -10.2% | [6] 20.5%

CC1=C2CC(C)(C)CC(=O)C2(C)CCC1=O (stereo not drawn)
inactive: [1] 4.2% | [2] -6.55% | [3] 11.9% | [4] 25.6% | [5] -2.85% | [6] 27.8%

O=C(O)C(=O)c1c(O)[nH]c2ccccc12
inactive: [1] 1.35% | [2] -10.1% | [3] 11.5% | [4] -14.8% | [5] -8% | [6] 17.6%

O=C1C2CCC2C(=O)N1c1ccc2ccccc2c1 (stereo not drawn)
inactive: [1] -38.5% | [2] -1% | [3] 0.35% | [4] -17.9% | [5] 12.6% | [6] 6.75%

CC(C)c1ccc(/C(C(=O)O)=C(\O)C(=O)O)cc1
inactive: [1] -14.4% | [2] -7.25% | [3] -15.4% | [4] 29.9% | [5] -31.6% | [6] -7.45%

N#CCCN1CCCC(=O)NC1=O
inactive: [1] 4.4% | [2] -14.4% | [3] -5.35% | [4] -37.7% | [5] -7.4% | [6] -15.4%

COc1ccc(C2OC3=C(Nc4cc(C)c(C)cc4N3)C2=O)cc1 (stereo not drawn)
inactive: [1] 11.2% | [2] -8.05% | [3] 2.05% | [4] -1.35% | [5] -22.3% | [6] 13.8%

Cc1cc(-c2ccc(N=Nc3ccc4c(S(=O)(=O)O)cc(S(=O)(=O)O)c(N)c4c3O)c(C)c2)ccc1N=Nc1ccc2c(S(=O)(=O)O)cc(S(=O)(=O)O)c(N)c2c1O
inactive: [1] -137% and -0.25% | [2] -40.7% and -71.1% | [3] -56.4% and -33.9% | [4] -147% and -4.9% | [5] -118% and -26.3% | [6] -49.2% and -11.2%

COc1ccccc1NC(=O)C1=C(C)NC(C)=C(C(=O)Nc2ccccc2OC)C1c1ccccc1F
inactive: [1] 32% | [2] 5.35% | [3] 17.1% | [4] 16% | [5] -1.05% | [6] 15.7%

Cc1cc(=O)n(-c2ccccc2)c(=O)[nH]1
inactive: [1] 1.2% | [2] 1.95% | [3] 1.5% | [4] 1.2% | [5] -4.25% | [6] -12%

Clc1ccc(/C=N\OCc2ccc(Cl)c(Cl)c2)cc1Cl
inactive: [1] -9.85% | [2] -13.1% | [3] 2.1% | [4] -17.9% | [5] -4.85% | [6] -5.25%

Cc1ccc2nc(=O)c3cccnc3n2c1
inactive: [1] 25.9% | [2] 31.1% | [3] 29.9% | [4] 5.1% | [5] 23.8% | [6] 12.8%

CC1=N[C@@H](C(=O)NCC(N)=O)Cc2c1[nH]c1ccccc21
inactive: [1] 11.7% | [2] 10.1% | [3] 8.65% | [4] -7.85% | [5] -4.25% | [6] 4.4%

COc1ccc(/C=C2\CN(CCCC(=O)O)C(=O)C2=O)cc1
inactive: [1] 3.6% | [2] -7.5% | [3] 0% | [4] -6.45% | [5] 4.1% | [6] -16.7%

CNC(=O)NCCCCC(NC(=O)OCc1ccccc1)C(=O)OCc1ccccc1 (stereo not drawn)
inactive: [1] 3.15% | [2] -14% | [3] -37.2% | [4] -3.5% | [5] 1.15% | [6] -24.1%

CC(C)c1ccccc1O
inactive: [1] 34.9% | [2] 30.7% | [3] 9.95% | [4] 8.8% | [5] 0.45% | [6] 22.4%

CCOC(=O)CC(C#N)(C#N)CC(=O)OCC
inactive: [1] 4.15% | [2] 21.3% | [3] 5.85% | [4] -0.1% | [5] 26.8% | [6] -0.55%

CCOC(=O)c1cn[nH]c1C
inactive: [1] 1.35% | [2] -0.9% | [3] -2.2% | [4] -21.4% | [5] -3.05% | [6] -1.95%

O=C(CSc1nnc(-c2ccc(N=Cc3ccc(Cl)cc3)cc2)o1)Nc1cccc([N+](=O)[O-])c1
inactive: [1] -1.95% | [2] -11.1% | [3] 3.85% | [4] 18.1% | [5] -40% | [6] 2.45%

CNC(=O)N(C)Cc1ccccc1
inactive: [1] 12.7% | [2] -12.8% | [3] 2.75% | [4] -98.7% | [5] -13.6% | [6] -11.2%

Cc1ccc(O)c(C=NCCN=Cc2cc(C)ccc2O)c1.[Zn]
inactive: [1] -14.4% | [2] 8.6% | [3] 0.05% | [4] -13% | [5] -43.1% | [6] -32.4%

COC(C)(/C(C)=N/O)c1ccc(-c2ccccc2)cc1 (stereo not drawn)
inactive: [1] 7.85% | [2] -7.95% | [3] 2.8% | [4] -0.65% | [5] 16.6% | [6] 19.7%

CC(=O)OCC1OC(OC(C)=O)C(NC(=O)c2ccccc2)C(OC(C)=O)C1OC(C)=O (stereo not drawn)
inactive: [1] -2.1% | [2] -3.45% | [3] -3.5% | [4] -20.6% | [5] 17.4% | [6] -1.5%

CCCCC/C(C=O)=C\c1ccccc1
inactive: [1] 38.5% | [2] 15.8% | [3] 39.5% | [4] -12.2% | [5] 18% | [6] 38%

O=C(O)CC(O)(c1ccccc1)c1ccccc1
inactive: [1] 0.05% | [2] -1.7% | [3] -5.05% | [4] -7.9% | [5] 1.4% | [6] 0%

O=C(C(/C=N/C(=S)NC1C(=O)Nc2ccccc21)=C(/O)c1ccccc1)c1ccccc1 (stereo not drawn)
inactive: [1] 9.6% | [2] -0.85% | [3] 16.9% | [4] 27.5% | [5] 21.7% | [6] -9.4%

CC1CCC2C(C)C(=O)OC2C2(C)C(=O)C=CC12 (stereo not drawn)
inactive: [1] 11.9% | [2] -12.3% | [3] 13.7% | [4] 22.6% | [5] 2.7% | [6] -27.4%

CC(=O)Nc1ccc(NCC(=O)Nn2cnc3ccc(S(=O)(=O)Nc4ccc(NC(C)=O)cc4)cc3c2=O)cc1
inactive: [1] 5.55% | [2] -18.1% | [3] 16.6% | [4] 20.9% | [5] -0.6% | [6] 6.95%

C[n+]1c(SCC(=O)O)sc2ccccc21
inactive: [1] -28.8% and 1.2% | [2] -46.3% and 10.1% | [3] 3.7% and 19.6% | [4] 14.9% and 6.5% | [5] -26.6% and 34.2% | [6] 5.7% and 22.9%

COC(=O)C(C)(C)C(C)=O
inactive: [1] -40% | [2] -47.1% | [3] -37.5% | [4] 7.5% | [5] -26.9% | [6] -30.4%

O=S(=O)(/C(=C\c1ccccc1)c1ccccc1)c1ccccc1
inactive: [1] -4.8% | [2] -12.4% | [3] -12.8% | [4] -17.7% | [5] -4.5% | [6] -6.65%

CN(C)c1ccc(/C=C(\C#N)c2ccc(F)cc2)cc1
inactive: [1] -2.65% | [2] -1.8% | [3] 3.05% | [4] -26.6% | [5] -6.75% | [6] -17.8%

CN(C)C(=O)OC(Cn1cncn1)(Cn1cncn1)c1ccc(Cl)cc1Cl
inactive: [1] -29.8% | [2] 13% | [3] 7.5% | [4] -10.8% | [5] 5.1% | [6] -16.8%
